VP16 counter – counter-screen for ROR gamma inhibitors: Gal4-VP16 reporter | Potency, µM (series often up to 53.6 µM), for inactives: at the top dose activity, negative = inhibition, most hits filed as inhibitors | Drosophila S2 Gal4-VP16 UAS-luciferase, luminescence, 20 h | hit rate 3.5% among 310,000 | AID 2546;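 further: Gal4-VP16 expression switched on by copper sulfate through the metallothionein promoter; potency means the concentration at half of the fitted maximal effect; nearly all actives have a fitted effect of over 50% in size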
RORgamma inh – blocks mouse ROR gamma transcriptional activity; P51450; Drosophila S2 Gal4-RORgamma UAS-luciferase reporter, 20 h; Potency, µM (top dose mostly 53.6 µM), for inactives: top-dose activity change, negative = inhibition, most hits filed as inhibitors; hit rate 5.4% among 310,000; AID 2551; further: potency means the concentration at half of the fitted maximal effect; nearly all actives have a fitted effect of over 60% in size
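A Gal4/UAS one-hybrid system in insect cells: metallothionein-promoter Gal4–ROR gamma fusion plus Photinus luciferase reporter. Copper sulfate 700 uM final, 20 hr ambient incubation, luminescent detection after 10 min with reagent.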
TSHR antag – antagonists of human thyroid stimulating hormone receptor | activity change, negative = inhibition, % at 11.5 µM | hit rate 0.2% among 330,000 | TSHR-expressing cells, TSH-stimulated cAMP HTRF, 2 h; hits give low values;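 active means activity change below a set negative limit, meaning inhibition stronger than a set level, cut at about -70% in these data; inconclusive means activity change between two set negative limits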
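Freshly harvested TSHR cells receive pin-tooled compound, then EC80 TSH at 4nM final. After 2 hours at 37 deg C, antibody in lysis buffer and cAMP-d2 are added; 30 minutes at ambient temperature precede the HTRF read.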
ELG1 DNA repair – blocks ELG1-dependent DNA repair in HEK293T cells. HEK293T ELG1-luciferase reporter, luminescence, 16 h; DNA damage induced by 5-fluorouridine. hit rate 2.3% among 330,000. Potency, µM (top dose mostly 46.1 µM), without a hit: at the top dose activity change, negative = inhibition, usual class: inhibitors. AID 504467; further: potency means the concentration at half of the fitted maximal effect; nearly all actives have a fitted effect of over 55% in size
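5-Fluorouridine DNA damage + compound/DMSO, 2,000 cells/well, 16 h, 37 °C/5% CO2. ONE-Glo, 30 min RT, luminescence. Readout = decrease in reporter signal.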
Coupling enz – counter-screen for Giardia aldolase inhibitors: coupling enzyme system | coupling enzyme system counterscreen, AmpLite Red fluorescence | activity change, negative = inhibition, % at 58.2 µM, hits read low | hit rate 0.67% among 290,000 | AID 2472; in the data active means activity change below about -30%
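Activity here indicates interference with the coupling reaction, not aldolase inhibition. Compounds at 57.5 uM final met coupling enzymes for 10 min at RT; substrate and AmpLite Red detection followed, with a 525/598 nm fluorescence read after 20 min.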
An asterisk follows results filed as active; ? = inconclusive; . = no result shown; [ ] = dose if it differs, or a comment. This is a sample that favours compounds with a hit; in the whole collection about 8% have one here. Unless noted, the call rests on the fitted dose curve; in most records, active means well fitted curve in the direction sought with a large enough effect; inconclusive means small, poorly fitted or top-dose-only effect, or another doubt; inactive means no such curve, though single readings can be large; an effect the other way counts as inactive or inconclusive. On the % scale 0 is the no-effect control and ±100 the full control effect.

SMILES	VP16 counter	RORgamma inh	TSHR antag	ELG1 DNA repair	Coupling enz
CC(C)N(C(=O)COC(=O)c1cccc(S(=O)(=O)N2CC3(C)CC2CC(C)(C)C3)c1)C(C)C (stereo not given)	.	.	-14	-1%	.
CCCCN(C(=O)C1CCCC1)c1c(N)n(CC(C)C)c(=O)[nH]c1=O	.	.	21	11%	.
c1ccc2c(c1)CCCN2c1nc(N2CCOCC2)nc(N2CCOCC2)n1	-1%	1%	7	8.2µM*	3
CC(C)(C)Sc1ccc2nc3c(n2c1)CCCC3	11µM*	4µM*	1	?	1
COCc1c(C(=O)Nc2ccc3nc(N4CCOCC4)sc3c2)oc2ccccc12	.	.	-20	13µM*	.
CCN(CC)c1ccc(S(=O)(=O)N2CCCCC2)cc1NC(=O)C1CCC1	.	.	0	-1%	.
O=C(Nc1ccc(N2CCOCC2)c(Cl)c1)c1ccc(Cl)cc1	-8%[10 µM]	35%	-23	?	-28
N#CC1=C(SCC(=O)Nc2cccc3cccnc23)NC(=O)C(C#N)C12CCCCC2 (stereo not given)	3%	?	-10	?	-36*
Cc1ccc2nsnc2c1S(=O)(=O)Nc1cccc2cccnc12	0.63µM*	1.1µM*	.	.	-20
CC1(C)CC(=O)C(C=Nc2cc(C(=O)c3ccccc3)ccc2N)=C(O)C1	?	7.9µM*	-10	-3%	-12
COc1ccc(O)c(/C=N/NC(=S)Nc2cccnc2)c1	-23%	6.3µM*	16	?	0
CC(=O)OC[C@@H]1O[C@H](C/C=N\OCC[C@H]2C=C[C@H](OC(C)=O)[C@@H](COC(C)=O)O2)C=C[C@@H]1OC(C)=O	-4%[10 µM]	-22%[10 µM]	.	.	0
COc1cc(/C=C2/C(=N)N3C=CSC3=NC2=O)ccc1OCCCOc1c(C)cccc1C	?	11µM*	-1	8%	1
COc1ccc(-n2c(SCC(=O)Nc3ccccc3)nc(O)cc2=O)cc1	2%	21%	-26	?	-2
CCOC(=O)C1=C(COC(=O)c2ccc(Br)o2)NC(=O)NC1C (stereo not given)	7%	1%	32	?	0
CCCOC(=O)C1=C(C)N(C)C(=O)NC1c1cc2c(cc1Br)OCO2 (stereo not given)	4%	-8%	11	-14%	1
COc1ccc(-n2c(=S)[nH]c3cc(C(=O)Nc4cc(C(N)=O)ccc4OC)ccc3c2=O)c(OC)c1	-3%	-56%	-2	0%	0
COc1cccc(NC(=O)C2CC(=O)N/C(=N/NC(=O)c3ccc(C)cc3)S2)c1 (stereo not given)	11µM*	6.3µM*	-3	8%	4
CSCCC(NC(=O)c1ccc([N+](=O)[O-])cc1Cl)C(=O)OC1CCCCC1=O (stereo not given)	3%	-20%	-10	20%	.
NC(=O)/N=N/C(N)=O	-2%	?	.	.	.
O=C(NCCc1ccccc1)c1ccc(NC(=O)c2cccnc2)cc1	13%	?	24	13%	1
COC(=O)c1ccc(N)c(N=CC2=C(O)CC(C)(C)CC2=O)c1	?	13µM*	-7	?	-13
Cn1c(SCC(=O)Nc2ccc3c(c2)OCCO3)nnc1C1CC1	4%	-20%	-10	14%	0
NC(=O)c1ccc(Oc2ccc3c(c2)CCC3)c([N+](=O)[O-])c1	-11%	11%	-9	-9%	-1
Cc1nnc(NC(=O)C2COc3ccccc3O2)s1 (stereo not given)	3%	-26%	-3	?	2
SMILES	VP16 counter	RORgamma inh	TSHR antag	ELG1 DNA repair	Coupling enz
OC[C@H]1OC(O)[C@H](O)[C@@H](O)[C@@H]1O (stereo not given in full)	0%	26%	.	.	-1
Cn1c(C(=O)N2CCCC2)cc2c(=O)n(C)c3ccccc3c21	20%	-20%	-5	-14%	5
NC(=S)n1[nH]c(-c2ccc([N+](=O)[O-])cc2)c(N=Nc2cccc([N+](=O)[O-])c2)c1=O	2.5µM*	0.63µM*	?	3.3µM*	5
CC(=O)Nc1ccc(OCC(O)CNC2CCCC2)cc1 (stereo not given)	2%	14%	34	-7%	-38*
COc1ccccc1CN1CC[C@@]2(CCCN(C(C)=O)C2)C1	-1%	-7%	.	.	1
COc1ccc(S(=O)(=O)Nc2cccc3c2O[C@@H](CN(C)Cc2ccc(C(=O)O)cc2)[C@@H](C)CN([C@H](C)CO)C3=O)cc1	.	.	-4	11%	.
Cc1cc(C)nc(N(C#N)CN2C(=O)c3ccccc3S2(=O)=O)n1	?	13µM*	-6	0%	2
O=C(CCCN1C(=O)/C(=C/c2ccco2)SC1=S)Nc1ccccc1C(=O)O	1%	5%	-16	3%	2
N=C1SCC(=O)N1c1ncc(Cc2cccc(Cl)c2)s1	0.89µM*	0.35µM*	-12	?	3
COc1cccc([C@@H]2Oc3ccc(OC)cc3C(=O)[C@H]2OC(=O)Nc2ccc(C)c(Br)c2)c1	1%	-17%	.	.	-1
COc1cc(O)c(C(=O)O)c(O)c1	-6%	1%	.	.	2
O=C(Nc1cccc(-c2nc3ccccc3s2)c1)c1cccs1	?	-10%	-13	?	2
CCN(CC)c1ccc(/C=N/NC(=S)NCc2ccccc2)cc1	4µM*	1.3µM*	16	-16%	-1
COc1cccc(C(=O)c2sc(NC(C)C)nc2N)c1	11µM*	?	0	21µM*	1
O=C(N/N=C/C=C/c1ccccc1)c1cccnc1	?	5.6µM*	-6	5%	-3
C=CCn1c(SCC(=O)Nc2cccc3ccccc23)nnc1-c1cnccn1	-2%	-8%	10	?	-1
COC(=O)C1C(O)C(C)C(O)C(C)(O)/C=C\C=C(/C)C(=O)Nc2c(C)c(OC(C)=O)c3c(c2O)C(=O)C(C)=C2OCOC(=C23)/C(C)=C/C(C)(O)C(O)C(C)C1O (stereo not given)	-3%	-2%	-6	0%	-42*
CC(C#N)N1CCN(S(=O)(=O)c2ccc3c(c2)CCC3)CC1 (stereo not given)	.	.	14	3%	.
CC(C)c1nc2sc3c(=S)nc[nH]c3c2c2c1CCC2	?	3.2µM*	-23	-1%	1
Cc1ccc(Cl)cc1NC(=O)C[n+]1ccc(Cc2ccc([N+](=O)[O-])cc2)cc1	-7%	-13%	-3	?	-44*
COc1ccc(OCc2nn3c(Cn4cnc5ccccc54)nnc3s2)cc1	-18%	38%	-8	23µM*	1
CCc1cccc(C)c1NC(=O)CN1C(=O)NC(CCc2ccccc2)C1=O (stereo not given)	.	.	4	-8%	.
COc1ccc(CCNC(=O)CCN2C(=O)c3cccc4cccc(c34)C2=O)cc1OC	-1%	7%	-16	3%	0
